Rows were chosen to be rich in hits. Some 11% of all compounds tested hit in one or more screens of this group.
ALDH1A1 inh: inhibitors of human aldehyde dehydrogenase 1A1; Purified ALDH1A1, NADH fluorescence, propionaldehyde substrate; 220,000 compounds, 7.3% hits; P00352; Potency, µM (titrated, usually from 75.3 µM), for inactives: at the highest dose activity, negative = inhibition, actives largely listed as inhibitors; active = well fitted inhibition curve with a large enough effect, not every such curve was filed as active; inconclusive = small, poorly fitted or top-dose-only effect, or another doubt; inactive = no such curve, though single readings can be large or run the other way;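 note: potency is the fitted concentration of half-maximal effect; plate controls were no enzyme wells and a reference inhibitor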
PNC inhibitor: blocks assembly of the perinucleolar compartment; PC3M PTB-GFP, PNC prevalence imaging, 16 h; active compounds read low; 140,000 compounds, 3.1% hits; activity change (PNC), negative = inhibition, % at 10 µM; AID 2417;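 active = readout at or below -70, meaning at least 70% loss of cells showing the perinucleolar compartment, a nuclear body marking cancer cells; inconclusive = readout between -30 and a set limit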;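 note: plate controls were DMSO wells for no effect and camptothecin positive control wells for full effect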
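Read-out is percentage of cells bearing a perinucleolar compartment, from automated 20x imaging of fixed, Hoechst-stained PC3M PTB-GFP cells. Cells were seeded 4 h, then exposed 16 h to compound (23 nl of library stock) in duplicate plates.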
IMPase cell inh: cell-permeable inhibitors of inositol monophosphatase (IMPase). P97697. CHO-M1 cells, IP1 accumulation, HTRF TR-FRET ratio. inhibition (IP1 accumulation), % at 46.1 µM. 120,000 tested, under 10 active. AID 901; active = well fitted curve in the direction sought with a large enough effect in the signal ratio, not every such curve was filed as active; inconclusive = small, poorly fitted or top-dose-only effect, or a change in a side signal; inactive = no such curve, though single readings can be large or run the other way; the % refers to the signal ratio;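 note: cells stimulated with carbachol in lithium chloride buffer; plate controls were DMSO basal wells for no effect and reference inhibitor wells for full effect; higher means more IMPase inhibition seen as more IP1 and lower FRET ratio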
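In this qHTS, compounds (final up to 46 uM) act on CHO-M1 cells that are then activated through the M1 receptor with carbachol, in pH 7.4 buffer containing 50 mM LiCl, for 30 min. IP1 accumulation is quantified by the IP-One immunoassay.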
IMPase Li inh: membrane-permeable IMPase blocker, potentiated with lithium; AID 1457; 210,000 compounds, 0.35% hits; CHO-M1 cells, IP1 TR-FRET (IP-One), carbachol + lithium; Potency, µM (top dose mostly 59.4 µM), for the others: at the highest dose activity, negative = IMPase inhibition, most hits filed as inhibitors;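 note: IP1 builds up when IMPase is blocked and the TR-FRET signal falls; potency is the fitted concentration of half-maximal effect; plate controls were basal vehicle for no effect and high inhibitor control for full effect; nearly all actives have a fitted effect of over 50% in size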
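CHO cells stably expressing M1 receptor (2000/well) were cultured 16–30 h, then exposed to compounds with a small lithium addition for 30 min at 37C. IP1 was measured by TR-FRET competition; AC50 from Hill fits.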
ALOX12 inhib: blocks human 12-lipoxygenase activity. AID 1452. P18054. 150,000 compounds, 0.12% hits. Potency, µM (titrated, usually from 57.1 µM), inactives show at the top dose activity change, negative = inhibition, actives largely listed as inhibitors. purified 12-hLO, xylenol orange hydroperoxide absorbance; note: potency is the fitted concentration of half-maximal effect; nearly all actives have a fitted effect of over 55% in size
Target sequence (P18054 whole entry, looked up): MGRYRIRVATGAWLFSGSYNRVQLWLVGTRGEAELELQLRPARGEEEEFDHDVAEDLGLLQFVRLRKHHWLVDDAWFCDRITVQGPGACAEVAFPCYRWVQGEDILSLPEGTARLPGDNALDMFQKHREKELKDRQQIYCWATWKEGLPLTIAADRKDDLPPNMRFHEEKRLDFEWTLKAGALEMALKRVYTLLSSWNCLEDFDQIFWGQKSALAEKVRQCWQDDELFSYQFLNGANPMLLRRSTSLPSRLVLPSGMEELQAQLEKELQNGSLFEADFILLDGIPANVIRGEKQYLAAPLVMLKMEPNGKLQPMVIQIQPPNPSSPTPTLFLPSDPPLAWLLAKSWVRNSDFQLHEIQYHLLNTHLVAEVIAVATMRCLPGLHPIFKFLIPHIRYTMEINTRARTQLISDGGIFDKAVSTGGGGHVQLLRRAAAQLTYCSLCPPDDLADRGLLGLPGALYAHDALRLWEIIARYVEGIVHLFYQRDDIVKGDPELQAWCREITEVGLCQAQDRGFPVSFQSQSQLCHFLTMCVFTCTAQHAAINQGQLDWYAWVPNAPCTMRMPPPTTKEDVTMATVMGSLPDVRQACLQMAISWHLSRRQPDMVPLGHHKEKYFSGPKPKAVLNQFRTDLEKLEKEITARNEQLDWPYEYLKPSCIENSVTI
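Hydroperoxide output read as Fe(III)-xylenol orange absorbance, 573-to-405 nm ratio, after 30 min reaction with 40 uM arachidonic acid. Enzyme: 150 nM purified human 12hLO, 15 min compound preincubation; 25 mM Hepes pH 7.0, room temperature.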
HPGD inh: HPGD (human) dehydrogenase inhibition. Potency, µM, for the others: at the highest dose activity change, negative = inhibition, most hits filed as inhibitors. purified HPGD, NADH fluorescence kinetic, PGE2 substrate. P15428. 150,000 compounds, 4.3% hits. AID 894; active = well fitted inhibition curve with a large enough effect, not every such curve was filed as active; inconclusive = small, poorly fitted or top-dose-only effect, or another doubt; inactive = no such curve, though single readings can be large or run the other way; note: potency is the fitted concentration of half-maximal effect
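20 nM HPGD preincubated 15 min at room temperature with compound in 50 mM Tris-HCl pH 8, 0.01% Tween 20. Started with 1 mM NAD+ and 30 uM prostaglandin E2; NADH fluorescence (360/450 nm) read 5 times over 30-s intervals, last minus first.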
Active calls of the source: *; ? = inconclusive; · = no result given; ! = not confirmed by another sample; [ ] = dose if it differs, or a comment. Unless noted, calls come from the whole dose curve; as a rule, active = well fitted curve in the direction sought with a large enough effect; inconclusive = small, poorly fitted or top-dose-only effect, or another doubt; inactive = no such curve, though single readings can be large; an effect the other way counts as inactive or inconclusive. Unless noted, % is set by controls: 0 for no effect and ±100 for the full control effect.

SMILES	ALDH1A1 inh	PNC inhibitor	IMPase cell inh	IMPase Li inh	ALOX12 inhib	HPGD inh
CC(C)C(=O)Nc1ccc(N2CCCC2)c(Cl)c1	2.3%	·	·	0.7%	·	·
COc1ccc(CNc2ncnc3ccc(-c4ccccc4C#N)cc23)c(OC)c1	?	·	·	2.2%	·	·
CC(=O)c1cccc(NCc2ccccc2-c2nnc(-c3ccccc3)o2)c1	·	·	10.7	·	·	·
CC(C)CC(OC(=O)c1nsc(Cl)c1Cl)C(=O)NCc1cccs1 (stereo not given)	?	12.6	-2.3	19.7%	-3.2%	5.01µM*
Cc1cc(C(=O)N/N=C(\CCC(=O)O)c2cccs2)c2ccccc2n1	25.1µM*	·	·	-3.9%	·	·
COC(=O)c1ccc(NC(=O)CN2CCC(NC(=O)c3ccco3)CC2)cc1	8.4%	·	·	-2.3%	·	·
O=C(CSc1nc2ccccc2s1)Nc1ccc(Cl)c(C(=O)O)c1	2.51µM*	·	·	1.8%	·	·
O=C(O)c1cccc(Cn2c(Cl)c(/C=N/NC(=O)c3ccccc3O)sc2=O)c1	3.6%	·	·	·	·	·
COC(=O)CNC(=O)C(=O)OC	2.2%	·	·	25.9%	·	·
CCN=c1scc(C)n1/N=C/c1cc(Br)c(O)c(Br)c1	?	·	·	19.7%	·	·
Cc1ccc(-n2c(SCC(=O)N3CCCc4ccccc43)nnc2-c2cccnc2)c(C)c1	?	8.4	·	0.0%	-0.5%	-19.8%
CCOc1ccccc1C1C2C(=O)N(c3ccccc3)C(=O)C2ON1c1ccccc1 (stereo not given)	22.4µM*	20.3	10.0	17.9%[38.3 µM]	-5.3%	-18.4%
Cc1ccc(-c2ccc(/C=N/N3C(=O)C4C5C=CC(C6CC56)C4C3=O)o2)c([N+](=O)[O-])c1 (stereo not given)	?	6.1	7.1	30.6%[38.3 µM]	-3.0%	12.6µM*
O=C(CSc1nc2ccc([N+](=O)[O-])cc2s1)c1ccc2ccccc2c1	11.2µM*!	·	·	5.1%	1.7%[11.4 µM]	-4.2%
O=C(CNCCN1CCOCC1)Nc1ccccc1Sc1ccccc1	31.6µM*	20.8	·	12.9%	-3.5%	-3.9%
Cc1ccc(N=Cc2cc(Br)cc(Cl)c2O)cc1	12.6%	·	·	-23.6%	·	·
CC1=CC[C@@]23CCCN2C(=O)CCC[C@H]3C1	-12.4%[120 µM]	·	·	-2.3%	0.4%[0.00818 µM]	-5.9%
CCOC(=O)c1ccc(NC(=S)NC(=O)COc2ccccc2)cc1	22.4µM*	33.2	·	0.8%	-8.1%	?
CCc1c(C(=O)O)[nH]c2ccc(Br)cc12	-4.0%	-8.5	?	10µM*	0.6%	6.1%
O=C(c1cc(-c2cccs2)on1)N1CCCc2ccccc21	14.1µM*	-23.5	1.3	17.3%[38.3 µM]	0.5%	-11.3%
CCOC(=O)c1c(C)nn(Cc2cccc(Cl)c2)c1N	6.6%	?	-4.1	-23.1%[38.3 µM]	-5.8%	28.2µM*
CN(C)C(=O)c1ccc(Oc2ccc(C(=O)N(C)C)cc2)cc1	?	27.2	4.1	6.8%[38.3 µM]	-0.1%	15.8µM*
N#CC(C#N)=Cc1cc2ccccc2nc1N1CCOCC1	11.2µM*	3.2	·	-4.2%	-1.1%	0.4%
Cc1cc(/C=N/NC(=O)c2ccncc2)c(C)n1-c1ccccc1	?	?	-6.6	-3.2%	-3.9%	-9.7%
Cc1sc(NC(=O)c2cccs2)c(C(N)=O)c1C	11.2µM*	-26.2	4.1	-2.6%[38.3 µM]	-17.9%	25.1µM*
SMILES	ALDH1A1 inh	PNC inhibitor	IMPase cell inh	IMPase Li inh	ALOX12 inhib	HPGD inh
Cc1cccc(N2CCN(C(=O)c3ccc(CNc4c(N5CCC(C)CC5)c(=O)c4=O)cc3)CC2C)c1 (stereo not given)	-1.9%	·	·	7.3%	·	·
c1ccc(C[n+]2csc3ccccc32)cc1	2.24µM*	32.1	8.4	6.0%[38.3 µM]	-11.0%	14.1µM*
O=C(Nc1nc2c(s1)CCCC2)c1cccc(S(=O)(=O)N2CCCc3ccccc32)c1	?	?	·	5.9%	0.8%	?
COC(=O)CSc1nc2sc3c(c2c(=O)n1-c1ccccc1C)CC(C)(C)OC3	·	·	-1.4	·	·	·
O=C(c1ccc(COc2ccccc2[N+](=O)[O-])o1)N1CCCCC1	?	-26.8	4.1	-13.8%[38.3 µM]	-4.5%	22.4µM*
COc1cccc(NC(=O)Cn2c(=O)n(Cc3ccco3)c(=O)c3cc(OC)c(OC)cc32)c1	·	·	-15.7	·	·	·
CCOC(=O)/C(C#N)=C/c1cc2ccccc2nc1N1CCCCC1	18.9µM*	·	·	?	·	·
CCOC(=O)c1c(NC(=O)COc2cccc(C(F)(F)F)c2)sc2c1CCC(C)C2 (stereo not given)	·	·	-5.7	·	·	·
CCn1c(CNc2cccc(Cl)c2)nnc1SCC(=O)OC1CCCCC1	?	45.0	17.3	23.6%[38.3 µM]	-3.1%	28.2µM*
Cc1ccc(NN2C(=O)C=CC2=O)cc1	0.0%	-112.5*	-8.2	-0.5%	-1.4%	-5.1%
N#CC1=C(N)OC2=C(C(=O)CC(c3ccccc3)C2)C1c1ccc2c(c1)OCO2 (stereo not given)	11.2µM*	35.2	·	14.3%	-6.0%	28.2µM*
O=C(O)c1cccc(NC(=S)NCc2ccccc2)c1	12.2%	·	·	-2.7%	·	·
O=C(N/N=C/C=C/c1ccc([N+](=O)[O-])cc1)C1COc2ccccc2O1 (stereo not given)	25.1µM*	8.0	-2.6	14.2%	1.1%	-24.9%
COc1ccc2c(c1)C(c1ccc(C)cc1)CC(=O)O2 (stereo not given)	3.2%[120 µM]	·	·	3.2%	-1.3%[0.00818 µM]	-3.5%
CCOc1cc(-c2nc(-c3ccc(-c4ccc(C)cc4)nc3OC)no2)cc(OCC)c1OCC	·	·	-15.9	·	·	·
N#CCc1c(C#N)c(N)nc(N2CCCC(CO)C2)c1C#N (stereo not given)	?	·	·	-3.2%	·	·
O=C(Nc1ccccc1)C1=C(O)CC(c2ccc(Cl)cc2)N2CCN=C12 (stereo not given)	14.1µM*	?	·	5.9%	-0.7%	-2.9%
CCOc1cccc(C2NC(=S)NC(C)=C2C(=O)Nc2ccccc2)c1 (stereo not given)	2.24µM*	-23.9	·	6.1%	-0.8%	-4.0%
Cc1cc(-c2ccccc2)n[nH]1	-6.3%	·	·	?	·	·
CC1CCN(c2ccccc2NC(=O)c2ccc(N3CCOCC3)c([N+](=O)[O-])c2)CC1	9.6%	?	-3.2	-4.9%	-2.0%	2.2%
COc1cccc(C(=O)CSc2nnc(-c3cc(OC)c(OC)c(OC)c3)o2)c1	?	1.0	7.9	3.3%[38.3 µM]	2.2%	-29.7%
CCn1c(=N)c(C(=O)NC2CCCCC2)cc2c(=O)n3cc(C)ccc3nc21	·	·	-0.3	·	·	·
COc1cccc([C@@H]2Oc3ccc(OC)cc3C[C@H]2OC(=O)N[C@H](C)C2CCCCC2)c1	0.2%	·	·	27.6%	·	-7.5%
O=C(CCc1ccc(O)c(O)c1)NNC(=S)Nc1ccc(Br)cc1Cl	25.1µM*	·	·	7.7%	·	·
COc1cccc(CNC(=O)CCS(=O)(=O)c2cccc3nonc23)c1	?	32.7	-4.0	-3.7%[38.3 µM]	1.0%	-3.9%
COC(=O)c1cc(-c2ccccc2)sc1N	?	1.0	-1.8	2.6%[38.3 µM]	-20.4%	28.2µM*

Bioassay records: PubChem, National Center for Advancing Translational Sciences (NCATS)
